# In article PMC8384837, “Expanding the binding specificity for RNA recognition by a PUF domain”:
# Assays:
# Test in all cases: yeast three-hybrid, YBZ-1, SC-Leu-His + 0.5 mM 3-AT, 4 days
# Details in all cases: tags: N-Gal4 AD-HA kept; label: inside an RPR1-promoter hybrid RNA with tandem MS2 sites; ssRNA
# PUM1 PUF domain R1-QLT = PUM1 PUF domain R1-QLT (Homo sapiens, UniProt Q14671 828-1176, S863Q;R864L;Q867T)
# In short: (§1)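 Matching RNA elements and Pumilio-1 PUF domain libraries, randomized at the three base-contacting residues of every repeat, were co-expressed from a centromeric plasmid in strain YBZ-1 (LexA–MS2 coat fusion, HIS3 reporter). The repeat regions were PCR-amplified and Illumina-sequenced from cells grown four days on SC-Leu (input) or SC-Leu-His + 0.5 mM 3-AT (selection). The interaction score is the log change in variant frequency from input to selection. It is computed in log2, with a pseudocount of 1 for absent variants.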
# PUM1 PUF domain R4-NRR = PUM1 PUF domain R4-NRR (Homo sapiens, UniProt Q14671 828-1176, H972R;Q975R)
# In short: as §1
# PUM1 PUF domain R4-KSQ = PUM1 PUF domain R4-KSQ (Homo sapiens, UniProt Q14671 828-1176, N971K;H972S)
# In short: as §1
# PUM1 PUF domain R8-YYK = PUM1 PUF domain R8-YYK (Homo sapiens, UniProt Q14671 828-1176, N1122Y;Q1126K)
# In short: as §1
# PUM1 PUF domain R3-YRF = PUM1 PUF domain R3-YRF (Homo sapiens, UniProt Q14671 828-1176, C935Y;Q939F)
# In short: as §1
# PUM1 PUF domain R1-SFK = PUM1 PUF domain R1-SFK (Homo sapiens, UniProt Q14671 828-1176, R864F;Q867K)
# In short: as §1
# PUM1 PUF domain R3-RQE = PUM1 PUF domain R3-RQE (Homo sapiens, UniProt Q14671 828-1176, C935R;R936Q;Q939E)
# In short: as §1
# PUM1 PUF domain R3-RQP = PUM1 PUF domain R3-RQP (Homo sapiens, UniProt Q14671 828-1176, C935R;R936Q;Q939P)
# In short: as §1
# PUM1 PUF domain R3-LHY = PUM1 PUF domain R3-LHY (Homo sapiens, UniProt Q14671 828-1176, C935L;R936H;Q939Y)
# In short: as §1
# PUM1 PUF domain R3-RRE = PUM1 PUF domain R3-RRE (Homo sapiens, UniProt Q14671 828-1176, C935R;Q939E)
# In short: as §1
# PUM1 PUF domain R4-DFV = PUM1 PUF domain R4-DFV (Homo sapiens, UniProt Q14671 828-1176, N971D;H972F;Q975V)
# In short: as §1
# PUM1 PUF domain R3-GYF = PUM1 PUF domain R3-GYF (Homo sapiens, UniProt Q14671 828-1176, C935G;R936Y;Q939F)
# In short: as §1
# PUM1 PUF domain R5-MRG = PUM1 PUF domain R5-MRG (Homo sapiens, UniProt Q14671 828-1176, C1007M;Q1011G)
# In short: as §1
# PUM1 PUF domain R6-GFM = target: T1, PUM1 PUF domain R6-GFM (Homo sapiens, UniProt Q14671 828-1176, N1043G;Y1044F;Q1047M)
# T1 sequence: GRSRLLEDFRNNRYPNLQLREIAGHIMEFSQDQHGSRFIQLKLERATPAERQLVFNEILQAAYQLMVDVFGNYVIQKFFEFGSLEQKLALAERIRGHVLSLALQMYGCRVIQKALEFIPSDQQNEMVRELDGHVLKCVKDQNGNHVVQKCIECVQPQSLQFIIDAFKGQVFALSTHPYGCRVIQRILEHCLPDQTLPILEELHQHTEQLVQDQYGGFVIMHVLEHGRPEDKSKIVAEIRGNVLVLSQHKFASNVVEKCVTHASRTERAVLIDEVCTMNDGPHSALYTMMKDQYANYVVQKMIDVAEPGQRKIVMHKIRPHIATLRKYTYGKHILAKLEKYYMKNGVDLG
# In short: as §1
sequence,measurement,setting,value
GGCUAGAACUAGUGGAUCCCCCGGCGCCCGGCGGCUCGAGCCCGGGUAAGUGUAAAUUGUCUGCAUGCCGCCGGGCGCCAUGCCUGCAGGUCGACUCUAGAAAACAUG,binding signal,PUM1 PUF domain R1-QLT,2.41 log2 enrichment (interaction score)
GGCUAGAACUAGUGGAUCCCCCGGCGCCCGGCGGCUCGAGCCCGGGUAAGUGUAUAUAGUCUGCAUGCCGCCGGGCGCCAUGCCUGCAGGUCGACUCUAGAAAACAUG,binding signal,PUM1 PUF domain R4-NRR,1.51 log2 enrichment (interaction score)
same,binding signal,PUM1 PUF domain R4-KSQ,3.81 log2 enrichment (interaction score)
GGCUAGAACUAGUGGAUCCCCCGGCGCCCGGCGGCUCGAGCCCGGGUAAGCGUAAAUAGUCUGCAUGCCGCCGGGCGCCAUGCCUGCAGGUCGACUCUAGAAAACAUG,binding signal,PUM1 PUF domain R8-YYK,4.78 log2 enrichment (interaction score)
GGCUAGAACUAGUGGAUCCCCCGGCGCCCGGCGGCUCGAGCCCGGGUAAGUGUAAGUAGUCUGCAUGCCGCCGGGCGCCAUGCCUGCAGGUCGACUCUAGAAAACAUG,binding signal,PUM1 PUF domain R3-YRF,5.65 log2 enrichment (interaction score)
GGCUAGAACUAGUGGAUCCCCCGGCGCCCGGCGGCUCGAGCCCGGGUAAGUGUAAAUCGUCUGCAUGCCGCCGGGCGCCAUGCCUGCAGGUCGACUCUAGAAAACAUG,binding signal,PUM1 PUF domain R1-SFK,6.11 log2 enrichment (interaction score)
GGCUAGAACUAGUGGAUCCCCCGGCGCCCGGCGGCUCGAGCCCGGGUAAGUGUAAUUAGUCUGCAUGCCGCCGGGCGCCAUGCCUGCAGGUCGACUCUAGAAAACAUG,binding signal,PUM1 PUF domain R3-RQE,2.81 log2 enrichment (interaction score)
same,binding signal,PUM1 PUF domain R3-RQP,3.85 log2 enrichment (interaction score)
same,binding signal,PUM1 PUF domain R3-LHY,4.13 log2 enrichment (interaction score)
same,binding signal,PUM1 PUF domain R3-RRE,3.8 log2 enrichment (interaction score)
GGCUAGAACUAGUGGAUCCCCCGGCGCCCGGCGGCUCGAGCCCGGGUAAGUGUACAUAGUCUGCAUGCCGCCGGGCGCCAUGCCUGCAGGUCGACUCUAGAAAACAUG,binding signal,PUM1 PUF domain R4-NRR,3.57 log2 enrichment (interaction score)
same,binding signal,PUM1 PUF domain R4-DFV,3.48 log2 enrichment (interaction score)
GGCUAGAACUAGUGGAUCCCCCGGCGCCCGGCGGCUCGAGCCCGGGUAAGUGUAAAUAGUCUGCAUGCCGCCGGGCGCCAUGCCUGCAGGUCGACUCUAGAAAACAUG,binding signal,PUM1 PUF domain R3-GYF,5.74 log2 enrichment (interaction score)
same,binding signal,PUM1 PUF domain R5-MRG,0.66 log2 enrichment (interaction score)
same,binding signal,PUM1 PUF domain R3-YRF,1.16 log2 enrichment (interaction score)
same,binding signal,PUM1 PUF domain R4-DFV,6 log2 enrichment (interaction score)
same,binding signal,PUM1 PUF domain R6-GFM,3.52 log2 enrichment (interaction score)
